Platelet DG rel – platelet dense granule release activity; actives 0.22% (n = 300,000); AID 1663; inhibition, %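 (compounds screened at 7.5 µM in platelet-rich plasma)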; human platelet-rich plasma, SFLLRN dense granule ATP release, luminescence;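 active means mean replicate score, as percent of positive control, at or above 50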
PHOSPHO1 block – PHOSPHO1 (human) inhibition. Q8TCT1. recombinant PHOSPHO1, absorbance phosphatase assay. inhibition, % at 13.3 µM. actives 1.1% (n = 290,000). AID 1565; in the data active means inhibition above about 60%
Target sequence (Q8TCT1 whole entry, looked up): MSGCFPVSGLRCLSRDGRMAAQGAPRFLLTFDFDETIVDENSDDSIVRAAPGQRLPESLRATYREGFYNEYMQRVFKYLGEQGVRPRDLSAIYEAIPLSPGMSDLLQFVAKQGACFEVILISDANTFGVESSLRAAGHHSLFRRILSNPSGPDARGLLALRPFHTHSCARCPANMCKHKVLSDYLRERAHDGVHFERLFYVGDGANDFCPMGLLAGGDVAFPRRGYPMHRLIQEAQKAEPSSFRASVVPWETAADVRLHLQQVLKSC
WT yeast gro inh – growth inhibition of WT yeast, mitochondrial fusion screen | mitochondrial fusion phenotypic screen, WT strain | inhibition, % at 10 µM | actives 2.1% (n = 190,000); in the data active means inhibition above about 58%; tested in S. cerevisiae
TPT1 inh – blocks Candida albicans tRNA 2'-phosphotransferase. recombinant caTPT1, FP RNA substrate dephosphorylation. inhibition, % at 5 µM. actives 0.81% (n = 300,000). AID 1962;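 active means inhibition above the mean of all tested compounds plus 3 SD, set per screening campaign, cut at about 24% in these data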;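 further: plate controls were DMSO alone for no effect and ferristatin control at 100 nM for full effect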
Rtt109 HAT inh – blocks Candida albicans Rtt109/Vps75 acetyltransferase activity; inhibition, % at 34.9 µM; purified Rtt109/Vps75, ThioGlo CoA-SH fluorescence, 4 h; Q5AAJ8; actives 0.16% (n = 330,000);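 active means inhibition of at least 50% in every replicate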
SKKanGAS inh – inhibitors of SKKanGAS S. pyogenes growth in kanamycin (SK-promoter or general growth effect); BacTiter-Glo, 6 h; inhibition, % at 7.5 µM; actives 1.3% (n = 300,000);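 active means mean replicate score, as percent of positive control median, at least 50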;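 further: strain carries kanamycin resistance gene driven by streptokinase promoter and grows in 40 µg/ml kanamycin; loss of luminescence reflects streptokinase promoter inhibition or plain growth inhibition; 0% = median of DMSO wells and 100% = positive control at its reference dose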
caTPT1 confirm – confirmation of Candida albicans TPT1 inhibitors | AID 2149 | actives 74% (n = 2,400) | recombinant caTPT1, fluorescence polarization, RNase T1 coupled | shares compounds with TPT1 inh | inhibition, % at 5 µM;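 active means inhibition above the primary screen limit, the mean inhibition of all tested compounds plus 3 SD, cut at about 25% in these data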
RNase T1 counter – blocks Aspergillus oryzae RNase T1, a TPT1 counter-screen; shares compounds with TPT1 inh; RNase T1 cleavage, fluorescence polarization, 1536-well; inhibition, % at 5 µM; actives 83% (n = 2,400);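 active means inhibition above the solvent-only control well mean plus 3 SD, limit set per screening run, cut at about 23% in these data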;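 further: plate controls were DMSO wells with enzyme for no effect and wells without RNase T1 for full effect; inhibitors block cleavage so intact labeled substrate keeps polarization high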
Target sequence (P00651 whole entry, looked up): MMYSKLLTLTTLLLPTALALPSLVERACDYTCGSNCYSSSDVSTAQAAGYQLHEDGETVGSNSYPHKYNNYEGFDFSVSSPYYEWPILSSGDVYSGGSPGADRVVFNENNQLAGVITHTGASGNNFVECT
An asterisk follows results filed as active; · = no result shown; + = active, no number. Shown are actives, neighbours in structure and some others; about 3.9% of the full set was active somewhere.

SMILES | Platelet DG rel | PHOSPHO1 block | WT yeast gro inh | TPT1 inh | Rtt109 HAT inh | SKKanGAS inh | caTPT1 confirm | RNase T1 counter
COc1ccc(-c2n[nH]c(=S)n2/N=C/c2cccn2C)cc1 | 13.3 | 15.7 | · | 1.0 | -15.6 | 6.8 | · | ·
O=C1NC(=NCc2ccccc2)NC1(c1ccccc1)c1ccccc1 | · | · | · | · | 4.0 | · | · | ·
CC(=N)c1c(O)c2ccccc2oc1=O | 0.0 | 41.8 | · | 26.8* | 1.7 | 2.4 | 4.2 | 4.6
Cc1ccc(C(OCC(O)CNCc2ccc(F)cc2)c2ccccc2)cc1 (centres undefined) | 10.1 | 9.8 | · | 0.6 | 6.8 | 7.1 | · | ·
Nc1nc(N)c2ncc(C(=O)CCc3ccccc3)nc2n1 | 3.7 | 24.9 | 40.0 | 41.0* | -10.1 | -5.1 | 43.6* | 56.2*
Nc1nc(-c2cccnc2)nc(N2CCCCC2)n1 | -7.4 | 13.4 | -11.4 | -1.4 | 2.7 | 0.1 | · | ·
CN1C(=O)/C(=C/C=C2/CCCN2C)N(C)C1=S | 1.0 | -31.1 | -7.8 | 40.5* | 1.1 | 4.7 | 89.8* | 102.5*
CCN(CC(=O)Nc1c(F)cccc1F)C(=O)c1cccc(-n2cnnn2)c1 | · | · | · | · | 3.6 | · | · | ·
COc1ccc(-n2c(O)c(/C=N/NS(=O)(=O)c3cccc([N+](=O)[O-])c3)c3ccccc3c2=O)cc1OC | -2.8 | 25.6 | -5.3 | 69.9* | -4.2 | 18.4 | 114.7* | 118.5*
CCCCC1CC(=O)NC1(C(=O)OCC)C(=O)OCC (centres undefined) | · | · | · | · | -0.4 | · | · | ·
CCOC(=O)C1=C(C)C(c2ccc(OC)cc2)NC(=S)N1 (centres undefined) | 5.1 | 2.6 | -4.9 | 3.2 | -6.0 | -4.3 | · | ·
CCC12C(=Nc3c(Cl)cccc31)C[C@@H]1CCN3C(=O)CCC[C@H]2[C@H]13 (some centres undefined) | · | · | · | · | -13.1 | · | · | ·
OCC[n+]1ccc(/C=C/c2c[nH]c3ccccc23)cc1 | -6.7 | -61.0 | -7.1 | 57.2* | 0.2 | -3.1 | 59.3* | 64.7*
O=C(Cc1ccc(Cl)c(Cl)c1)Nc1cccc(S(=O)(=O)N2CCOCC2)c1 | -2.2 | 42.6 | 8.7 | 61.8* | -11.5 | 0.1 | 1.1 | 3.4
O=C(C1CCCCC1)N1CCC(c2nc3c(nnn3Cc3ccccc3Cl)c(=O)[nH]2)CC1 | · | · | · | · | -0.2 | · | · | ·
CCOc1cccc(OCCOCCNC(C)(C)C)c1 | 3.1 | -9.3 | 8.3 | 37.8* | -4.3 | 2.1 | 7.6 | 9.7
CCNc1ccc(Br)cc(C(=O)/C=C/c2ccc(Cl)cc2)c1=O | 8.4 | -1.0 | 7.9 | 64.3* | -3.9 | 2.6 | 45.7* | 70.6*
Cc1ccc(C2C(C#N)=C(N)SC(N)=C2C#N)c(C)c1 | -11.8 | 8.6 | -18.0 | 151.8* | · | -2.9 | 78.8* | 89.9*
Cc1ccccc1N1C(=O)C(Cc2ccc(F)cc2)S/C1=C(\C#N)C(N)=O (centres undefined) | 2.8 | -1.3 | · | 26.4* | · | -3.5 | 6.9 | 10.9
O=C(O)c1ccc(NC(=O)c2cc3ccccc3o2)cc1 | 1.3 | 35.7 | · | 0.5 | -1.1 | 2.0 | · | ·
COc1cc(/C=N/NC(=O)c2sc(N)c(C#N)c2C)ccc1O | 31.0 | 26.1 | 12.6 | 54.2* | 1.5 | 9.2 | 2.3 | 9.7
CC(C)c1ccc(-n2c(-c3ccccc3)c[n+]3c2CCc2ccccc2-3)cc1 | 2.4 | -13.7 | 48.5 | · | 32.5 | -10.9 | · | ·
CCN1c2ccc(S(=O)(=O)N3CCOCC3)cc2N(Cc2ccc(OC)cc2)C1C (centres undefined) | 3.5 | 42.6 | 0.9 | 31.9* | 8.8 | -6.4 | 48.3* | 59.4*
CCn1ncc(Br)c1C(=O)Nc1cccc(C(C)=O)c1 | -3.7 | 5.2 | · | -3.7 | -10.7 | -2.3 | · | ·
O=P(Nc1ccccc1)(Nc1ccccc1)c1ccccc1 | · | · | · | · | 7.8 | · | · | ·
SMILES | Platelet DG rel | PHOSPHO1 block | WT yeast gro inh | TPT1 inh | Rtt109 HAT inh | SKKanGAS inh | caTPT1 confirm | RNase T1 counter
O=C(Nn1cnnc1)c1ccc(F)cc1 | -2.6 | 20.3 | · | 3.0 | 1.7 | -11.4 | · | ·
CCOc1cc(N(CC)CC)ccc1/C=C(/C#N)c1nc2ccccc2[nH]1 | 21.4 | -18.1 | -2.3 | + | -4.6 | 32.5 | 183.5* | 165.7*
CCOC(=O)c1c(-c2ccccc2)csc1/N=C/C1C(=O)CCCC1=O | 0.6 | 9.4 | 4.8 | 113.8* | 2.2 | 4.1 | 20.7 | 32.6*
CN(C)c1ccc(/C=C(\NC(=O)c2ccccc2)C(=O)N/N=C/c2ccc(C(=O)O)cc2)cc1 | -33.6 | 40.0 | · | 33.3* | 0.9 | 0.5 | 19.7 | 29.4*
CCOC(=O)CSC1=NC(=O)/C(=C\c2ccc(Cl)cc2)S1 | 3.2 | 26.1 | 22.7 | 30.0* | 6.4 | -21.1 | 52.3* | 62.3*
CSc1nsc(/C=C/Nc2ccc(O)cc2C)c1C#N | 1.5 | 23.6 | 12.0 | 26.4* | -1.2 | 31.8 | 22.5 | 33.1*
CC(/C=N/n1c(-c2n[nH]c3c2CCC3)n[nH]c1=S)=C\c1ccco1 | 13.1 | 3.6 | · | 32.8* | 6.7 | 18.0 | 4.0 | 8.6
O=C(c1ncn(Cc2ccccc2)c1C(=O)N1CCc2ccccc2C1)N1CCc2ccccc2C1 | · | · | · | · | -0.9 | · | · | ·
Cc1ccc(/C=C2/NC(=O)N(c3ccccc3)C2=O)o1 | 0.3 | 36.0 | 3.1 | -9.4 | -15.1 | 5.4 | · | ·
O=[N+]([O-])c1ccc(N/N=C/c2c[nH]c3ccccc23)c(S(=O)(=O)Nc2ccc(Cl)cc2)c1 | 2.1 | 1.0 | 95.0* | 36.5* | -0.2 | 76.7* | 106.5* | 107.6*
O=C(CN(C(=O)c1csnn1)c1ccc(F)cc1)NCc1ccc2c(c1)OCO2 | -5.7 | 17.4 | · | -1.1 | -10.2 | -2.8 | · | ·
O=C(/C=C/c1cn(CC(O)CN2CCCCCC2)c2ccccc12)c1cccs1 (centres undefined) | 1.6 | -29.6 | 26.0 | 56.7* | -9.2 | 9.2 | 67.6* | 76.3*
Cc1oc(=O)cc(OCc2ccccc2)c1C | · | · | · | · | 4.1 | · | · | ·
CCOC(=O)c1c(NC(=O)CSc2nnc(C)s2)sc2c1CCN(C)C2 | -4.1 | -9.8 | 1.5 | 98.1* | -10.5 | -15.0 | 96.9* | 102.7*
Cc1ccc(OCCOC(=O)c2sc(=S)n(C)c2C)cc1 | -1.9 | 16.8 | 21.7 | -2.4 | -4.8 | 9.6 | · | ·
Cc1cccc(N2CCN(C(=O)COc3ccc4ccc(=O)oc4c3)CC2)c1C | 3.1 | 10.3 | · | -4.3 | 9.4 | 1.6 | · | ·
O=C(CCCCl)NC1=NN(c2ccccc2)C(=O)C1 | · | 1.6 | 6.5 | 35.1* | 5.2 | · | 7.2 | 7.9

Screens: PubChem BioAssay, several laboratories
